Structures are written as SMILES. Out of some 350,000 compounds screened, about 5,500 (1.6%) were called active.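 The calls were made as follows: active = significant combined selectivity score with lowered wild-type GFP, culture density cut under 30%, mutant RFP and density less affected; inactive = any of these conditions unmet.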 What follows is part of a selection rich in actives, with near analogues and random picks from the rest.

Drawing on PubChem BioAssay AID720706 (Broad Institute, 2013), this text covers GFP signal change (wild-type ribosome), OD600 change and RFP signal change for 31 molecules.

The test in a line: reduced GFP signal of wild-type E. coli, primary screen, bacterial rRNA inhibitor project, GFP/RFP fluorescence, OD600, single point (AID 720706). Conditions: E. coli WT GFP vs humanized-ribosome RFP mutants, 24 h; GFP signal change (wild-type ribosome): stronger effect = lower value, DMSO median 0, no signal -100; OD600 change: measured here: OD600 growth, DMSO median 0, no signal -100; RFP signal change: measured here: RFP humanized mutant strains, DMSO median 0, no signal -100, concentration not given here.
Regarding `COc1ccc(-c2cc3nc(NCCOc4ccccc4)ccn3n2)cc1`, the GFP signal change (wild-type ribosome) was -7.79% (inactive), the OD600 change was -16.3% and the RFP signal change was 16.5%.

As for `COCC#Cc1ccc([C@@H]2[C@@H](CO)N3CCCCN(C(=O)COC)C[C@@H]23)cc1`, the GFP signal change (wild-type ribosome) is 4.36% (inactive), the OD600 change stood at 1.27% and the RFP signal change was -1.64%.

Regarding `CO[C@@H]1CN(C)C(=O)c2ccc(NC(=O)NC(C)C)cc2OC[C@@H](C)N(C)C[C@H]1C`, the GFP signal change (wild-type ribosome) is 2.58% (inactive), the OD600 change is 9.18% and the RFP signal change was 2.18%.

For `CN(/N=C/c1ccccc1)C(=S)c1ccccc1`, the GFP signal change (wild-type ribosome) is -28.9% (active), the OD600 change is -13.5% and the RFP signal change is -2.92%.

As for `COc1ccc(C#Cc2ccc([C@H]3[C@@H](CO)N4CCCCN(S(=O)(=O)c5cn(C)cn5)C[C@H]34)cc2)cc1`, the GFP signal change (wild-type ribosome) is -58.4% (inactive), the OD600 change is -77.4% and the RFP signal change is -16.4%.

As to `CCCNC(=O)N1CC(=O)N2[C@H](C1)[C@@H](c1ccc(C#Cc3ccccc3)cc1)[C@@H]2CO`, the GFP signal change (wild-type ribosome) is -41.7% (inactive), the OD600 change was -70.4% and the RFP signal change was -0.11%.

Consider `CSCC[C@H](NC(=O)N1CCn2c1nc1ccccc12)C(=O)NC1CCCCC1`, for which the GFP signal change (wild-type ribosome) was -28.5% (active), the OD600 change was found to be -22.6% and the RFP signal change was -0.555%.

`C/C=C/c1ccc([C@@H]2[C@H](CO)N(CC3CCCC3)C23CN(C(=O)CC2CC2)C3)cc1`: the GFP signal change (wild-type ribosome) is -14.4% (inactive), the OD600 change was -40% and the RFP signal change was 32.6%.

`CN1CCN(c2ccc(NC(=O)c3ccc4c(c3)OCCO4)cc2Cl)CC1`: the GFP signal change (wild-type ribosome) is 3.42% (inactive), the OD600 change is 2.75% and the RFP signal change amounted to -7.15%.

As for `Cc1nc2ccccc2nc1N/N=C/c1ccc(O)cc1O`, the GFP signal change (wild-type ribosome) was -17.1% (active), the OD600 change was -1% and the RFP signal change was 6.07%.

Turning to `O=C(NC1CCCC1)[C@H]1[C@H](CO)[C@H]2Cn3c(cccc3=O)[C@H]2N1C(=O)NC1CCCC1`, the GFP signal change (wild-type ribosome) was 6.01% (inactive), the OD600 change stood at 13.7% and the RFP signal change turned out to be -2.22%.

As for `Cc1ccc(NC(=O)N2CCC(c3nc4c(nnn4Cc4c(F)cccc4Cl)c(=O)[nH]3)CC2)cc1`, the GFP signal change (wild-type ribosome) is -32.9% (active), the OD600 change was -18.6% and the RFP signal change is -4.28%.

For the molecule `Cc1cccc(C)c1N1C(=O)CN(Cc2ccccc2)C1=S`, the GFP signal change (wild-type ribosome) is -22.1% (active), the OD600 change was -16.8% and the RFP signal change is -3.28%.

With `Cc1ccc(NC(=O)COC(=O)C2C3CC4OC(=O)C2C4C3)cc1Cl` (stereo not drawn), the GFP signal change (wild-type ribosome) is -1.3% (inactive), the OD600 change is -3.04% and the RFP signal change was determined as -5.78%.

On to `C[C@H](O)C#Cc1cnc2c(c1)C(=O)N([C@H](C)CO)C[C@H](C)[C@@H](CN(C)C(=O)Nc1ccc(F)cc1)O2`, for which the GFP signal change (wild-type ribosome) was 1.18% (inactive), the OD600 change is 9.67% and the RFP signal change was determined as -3.38%.

As for `CCn1ccnc1CN(C)C(=O)c1cc(COc2ccc(Cl)cc2OC)on1`, the GFP signal change (wild-type ribosome) is 2.1% (inactive), the OD600 change is 0.213% and the RFP signal change is -1.68%.

For `CC(=O)c1cccc(NC(=O)C2CCN(C(=O)c3ccccc3Cl)CC2)c1`, the GFP signal change (wild-type ribosome) was 0.045% (inactive), the OD600 change worked out at 1.11% and the RFP signal change is 1.46%.

In the case of `COc1ccc2c3c([nH]c2c1)[C@H](CO)N(C(=O)C1CCC1)CC31CCN(Cc2cccc(F)c2)CC1`, the GFP signal change (wild-type ribosome) is -1.74% (inactive), the OD600 change is -5.93% and the RFP signal change was determined as 3.15%.

`Cc1noc(C)c1S(=O)(=O)Nc1ccc2c(c1)C(=O)N([C@H](C)CO)C[C@H](C)[C@H](CN(C)S(=O)(=O)c1cn(C)cn1)OCCCC[C@@H](C)O2`: the GFP signal change (wild-type ribosome) is -2.25% (inactive), the OD600 change worked out at -4.58% and the RFP signal change was found to be -3.75%.

Turning to `CC(C)NC(=O)N(C)C[C@H]1Oc2ccc(NS(C)(=O)=O)cc2C(=O)N(C)C[C@@H]1C`, the GFP signal change (wild-type ribosome) was 2.01% (inactive), the OD600 change is 2.51% and the RFP signal change was -2.3%.

Turning to `COCC(=O)N1CC(=O)N2[C@H](C1)[C@H](c1ccc(C#CC3CCCCC3)cc1)[C@@H]2CO`, the GFP signal change (wild-type ribosome) is 2.23% (inactive), the OD600 change was 2.33% and the RFP signal change stood at 1.49%.

Regarding `CCc1ccccc1OCC(=O)Nc1ccc2c(c1)OCCO2`, the GFP signal change (wild-type ribosome) was -18.9% (inactive), the OD600 change was -29.9% and the RFP signal change was found to be 1.18%.

As to `CC12CCC(=O)C=C1CCC1C2C(O)CC2(C)C1CCC2(O)C(O)CO` (stereo not drawn), the GFP signal change (wild-type ribosome) was 8.19% (inactive), the OD600 change was determined as 4.56% and the RFP signal change worked out at 4.01%.

Turning to `O=C(COC(=O)Cc1ccc(Br)cc1)Nc1c(F)c(F)c(F)c(F)c1F`, the GFP signal change (wild-type ribosome) was -24.2% (active), the OD600 change was -11.5% and the RFP signal change was 3.44%.

Turning to `CC(C)(C)C(c1nc2ccccc2[nH]1)n1c(Cc2csc3ccccc23)nc2ccccc21` (stereo not drawn), the GFP signal change (wild-type ribosome) was -9.17% (inactive), the OD600 change was -4.49% and the RFP signal change is 9.77%.

As for `N#Cc1cccc(-c2ccc(C3[C@@H]4CNC[C@H]3N4)cc2)c1` (stereo partly drawn), the GFP signal change (wild-type ribosome) is -0.575% (inactive), the OD600 change is 6.2% and the RFP signal change was found to be 2%.

With `COc1ccc(CNC(=O)C[C@@H]2CC[C@H](NC(=O)c3cccc(F)c3)[C@H](CO)O2)cc1`, the GFP signal change (wild-type ribosome) is -0.639% (inactive), the OD600 change was found to be 4.63% and the RFP signal change was 0.956%.

Consider `CC(C)NC(=O)Nc1ccc2c(c1)C(=O)N([C@@H](C)CO)C[C@H](C)[C@H](CN(C)C(=O)Nc1ccc(F)cc1)OCCCC[C@@H](C)O2`, for which the GFP signal change (wild-type ribosome) was 9.43% (inactive), the OD600 change was 11.5% and the RFP signal change is -1.2%.

Consider `C[C@@H]1CN([C@H](C)CO)C(=O)c2cc(NC(=O)CCN3CCOCC3)ccc2O[C@H]1CN(C)Cc1ccc(Oc2ccccc2)cc1`, for which the GFP signal change (wild-type ribosome) is -0.524% (inactive), the OD600 change was 2.21% and the RFP signal change turned out to be -0.41%.

`C[C@@H]1CN([C@@H](C)CO)S(=O)(=O)c2ccc(Br)cc2O[C@H]1CN(C)S(=O)(=O)c1ccccc1`: the GFP signal change (wild-type ribosome) is -30.9% (inactive), the OD600 change turned out to be -59.2% and the RFP signal change was 14%.

On to `CC1CCN(C(=O)CCNC(=O)c2ccccc2)CC1`, for which the GFP signal change (wild-type ribosome) was 9.31% (inactive), the OD600 change is 16.3% and the RFP signal change was -0.0995%.
